This is a sample that favours compounds with a hit; in the whole collection about 9% have one here.
HTT aggregate: mutant huntingtin aggregation inhibition. PC12 HttQ103-GFP aggregates, Acumen cytometry, 40 h. Potency, µM (doses to about 46.1 µM), inactives show at the top dose activity change, negative = inhibition, actives largely listed as inhibitors. 1.1% of 220,000 active; note: % is set by controls: 0 for no effect and ±100 for the full control effect; nearly all actives have a fitted effect of over 60% in size
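Huntingtin Q103 exon 1–GFP aggregates in induced PC12 cells (100 nM tebufenozide) were quantified by cytometry from lysates, with compounds dosed in titration.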
ALDH1A1 inh: blocks purified human ALDH1A1 activity; 7.3% of 220,000 active; Purified ALDH1A1, NADH fluorescence, propionaldehyde substrate; AID 1030; P00352; Potency, µM (highest dose often 75.3 µM), for inactives: at the highest dose activity, negative = inhibition, usual class: inhibitors; active = well fitted inhibition curve with a large enough effect, not every such curve was filed as active; inconclusive = small, poorly fitted or top-dose-only effect, or another doubt; inactive = no such curve, though single readings can be large or run the other way;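 note: plate controls were no enzyme wells and a reference inhibitor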
Target sequence (P00352 whole entry, looked up): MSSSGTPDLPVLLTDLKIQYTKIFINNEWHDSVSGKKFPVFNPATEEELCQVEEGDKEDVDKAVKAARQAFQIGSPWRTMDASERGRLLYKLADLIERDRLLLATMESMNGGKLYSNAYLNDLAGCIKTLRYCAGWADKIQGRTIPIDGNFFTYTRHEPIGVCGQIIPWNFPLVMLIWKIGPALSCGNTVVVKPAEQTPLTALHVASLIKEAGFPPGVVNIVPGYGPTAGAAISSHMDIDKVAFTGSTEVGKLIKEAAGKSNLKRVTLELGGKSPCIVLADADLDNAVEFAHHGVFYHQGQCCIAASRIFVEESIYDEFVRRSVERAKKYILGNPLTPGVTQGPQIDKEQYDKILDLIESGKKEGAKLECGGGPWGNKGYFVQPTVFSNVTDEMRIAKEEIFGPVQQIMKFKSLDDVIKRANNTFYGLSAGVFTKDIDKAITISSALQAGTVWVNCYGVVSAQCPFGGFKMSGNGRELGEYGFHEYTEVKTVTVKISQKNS
LMNA splice mod: LMNA splicing modulation | HeLa LMNA splicing GFP/RFP minigene ratio, 48 h | Potency, µM (doses to about 46.1 µM), for the others: at the highest dose ratio change, negative = inhibition, actives largely listed as inhibitors | 0.01% of 200,000 active | AID 1487; active = well fitted inhibition curve with a large enough effect in the signal ratio, with a control signal flat, not every such curve was filed as active; inconclusive = small, poorly fitted or top-dose-only effect, or effect the other way, or a change in a side signal; the % refers to the signal ratio; note: % is set by controls: 0 for no effect and ±100 for the full control effect
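S3 HeLa cells stably expressing lamin A-EGFP splicing minigene plus DsRed2, 600 cells/well, 48 h compound exposure at 37C. Laser-scanning cytometry; analysed as GFP (500-530 nm)/RFP (575-640 nm) total intensity ratio; 0.5% DMSO vehicle.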
HTT ATP protect: protects HTT-Q103 PC12 cells, measured by ATP | 0.14% of 230,000 active | Potency, µM (titrated, usually from 56.4 µM), without a hit: cytoprotection (ATP increase), hits mostly activators | PC12 HTT-Q103 induced, cytoprotection, ATP luminescence, 40 h | AID 1471; note: % of control where 0% means no effect; nearly all actives have a fitted effect of over 45% in size
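Readout: ATPlite luminescence (ATP level). Model: stable PC12, inducible Htt exon1 Q103-GFP. Inducer: tebufenozide, 100 nM final. Compounds: dose series. No G418 in medium.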
HPGD block: blocks human HPGD enzyme activity; P15428; purified HPGD, NADH fluorescence kinetic, PGE2 substrate; Potency, µM, for inactives: at the top dose activity change, negative = inhibition, hits mostly inhibitors; 4.3% of 150,000 active; active = well fitted inhibition curve with a large enough effect, not every such curve was filed as active; inconclusive = small, poorly fitted or top-dose-only effect, or another doubt; inactive = no such curve, though single readings can be large or run the other way; note: % is set by controls: 0 for no effect and ±100 for the full control effect
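20 nM HPGD preincubated 15 min at room temperature with compound in 50 mM Tris-HCl pH 8, 0.01% Tween 20. Started with 1 mM NAD+ and 30 uM prostaglandin E2; NADH fluorescence (360/450 nm) read 5 times over 30-s intervals, last minus first.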
KinaseGlo FLuc: blocks Kinase-Glo luciferase, a counter-screen artifact | AID 1379 | Kinase-Glo luciferase, ATP luminescence, 8 min | Q27757 | Potency, µM (top dose mostly 38.3 µM), without a hit: top-dose activity change, negative = inhibition, usual class: inhibitors | 0.28% of 200,000 active; note: % is set by controls: 0 for no effect and ±100 for the full control effect; nearly all actives have a fitted effect of over 60% in size
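Kinase-Glo luciferase light output from ATP and luciferin was measured with 10 uM ATP, within the enzyme's linear range. Buffer: 50 mM imidazole pH 7.2, 50 mM KCl, 7 mM MgCl2, 0.01% Tween 20, 0.05% BSA; luminescence read after 8 min at ambient temperature.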
Numbers without * were called inactive; ? = inconclusive; / = no result shown; ! = not confirmed by another sample; [ ] = another dose, or the depositor's remark. Unless noted, calls come from the whole dose curve; as a rule, active = well fitted curve in the direction sought with a large enough effect; inconclusive = small, poorly fitted or top-dose-only effect, or another doubt; inactive = no such curve, though single readings can be large; an effect the other way counts as inactive or inconclusive. Potency is the fitted concentration of half-maximal effect.

SMILES | HTT aggregate | ALDH1A1 inh | LMNA splice mod | HTT ATP protect | HPGD block | KinaseGlo FLuc
Cc1ccc(Cn2c(O)c(N=NC(=S)Nc3ccccc3F)c3cc(S(=O)(=O)N4CCOCC4)ccc32)cc1 | -29% | ? | 13%[46 µM] | -6% | / | 0%
COc1ccccc1N1CCN(C(CNS(=O)(=O)c2cc(F)ccc2F)c2cccnc2)CC1 (centres undefined) | -13% | 20µM* | 3% | / | -10% | 2%
Cc1cc(C)nc(SCc2ccc([N+](=O)[O-])cc2)n1 | 0%[9.22 µM] | -3% | 31%[46 µM] | 17%[10 µM] | / | 0%
CC(Sc1nnc(Nc2ccccc2)s1)C(=O)NC1CCCc2ccccc21 (centres undefined) | 7% | 32µM* | ? | -14%[1.9 µM] | -26% | 3%
COc1cc(OC)cc(-c2nnc(SCC(=O)N3CCOCC3)o2)c1 | 1% | ? | 1% | -21%[10 µM] | 0% | -5%
COc1ccc2c(c1O)-c1ccccc1CCN(C)C2 | 2%[9.22 µM] | -5% | / | -3%[10 µM] | / | /
CCn1c(O)c(N=N)c2ccccc21 | -11% | -4% | 4%[46 µM] | -2%[10 µM] | / | 6%
COc1ccc(C(=O)NCCSc2ccc(C)cc2)cc1 | 4% | 10µM* | 0% | 21%[10 µM] | -13% | -2%
NS(=O)(=O)c1ccc(NC(=S)N2CCN(Cc3ccc(Cl)c(Cl)c3)CC2)cc1 | 22µM* | 7% | / | -40% | / | /
COc1ccc2[nH]c3c(N4CCN(Cc5ccc6c(c5)OCO6)CC4)ncnc3c2c1 | 13µM* | ? | ? | -47% | / | /
CN1CCN(C(=S)c2ccc(-c3cccc(Cl)c3Cl)o2)CC1 | -5% | ? | ? | / | 22µM* | 0%
CSc1nc2ccc(S(=O)(=O)N3CCOCC3)cc2s1 | -9% | -5% | -10% | 14% | -14% | 0%
Cc1cccc(C)c1NC(=S)NC(=O)c1ccc(Br)o1 | 12%[9.22 µM] | ? | -17%[46 µM] | 1% | / | 5%
COc1ccccc1C1C(C(=O)c2cc3ccccc3o2)=C(O)C(=O)N1CCN1CCOCC1 (centres undefined) | 15% | 20µM* | 2% | 0%[0.074 µM] | -11% | -3%
Cc1ccc(CSc2nc3c(c(=O)[nH]c(=O)n3C)n2CCC(C)C)cc1 | -1% | ? | 4% | -32% | -7% | -6%
CCCCC[C@H](O)/C=C/[C@H]1C(=O)C=C[C@@H]1C/C=C\CCCC(=O)O | / | 2% | / | 5.6µM*! | -10% | 3%
CCCn1nc(C(=O)NCc2ccccn2)c2ccccc2c1=O | -18% | 10µM* | 7% | -11% | -4% | -4%
COc1cc(Cl)c(C)cc1NC(=O)CSc1cc(Cl)ccc1Cl | -18% | -5% | -7% | 21%[10 µM] | -9% | 0%
Cc1cccc2cc(C#N)c(NCCNC(=O)NC3CCCCC3)nc12 | -5% | 3% | 1% | -1%[10 µM] | ? | 2%
O=C(Oc1ccc(Br)cc1C(=S)N1CCCC1)c1ccccc1F | 2% | 11µM* | ? | / | 25µM* | -1%
O=C(CCl)N(c1ccccc1)c1ccccc1 | 10µM* | 0.045µM* | / | -187% | / | 7%
CC(C)Cc1nnc(NC(=O)CS(=O)(=O)Cc2ccccc2)s1 | ? | ? | 0% | 13%[10 µM] | -28% | 0%
CCOC(=O)C1CCN(CC(O)COc2ccc(C(C)(C)CC)cc2)CC1 (centres undefined) | -2% | -5% | 3% | 7% | -6% | -1%
COc1ccc(CNC(=S)N/N=C/c2ccc(OC)c(OC)c2)cc1 | ? | ? | ? | -28% | 22µM* | -6%
COc1cc(/C=C/c2sc3ccccc3[n+]2CCCS(=O)(=O)[O-])ccc1O | ? | ? | / | -22% | / | 8.9µM*
CCOc1cc(/C=N/NC(=O)Cn2nc([N+](=O)[O-])cc2C)cc(Br)c1OCc1ccccc1C | 22%[9.22 µM] | 4% | 9% | -110% | -3% | 1%
COc1cccc(S(=O)(=O)N2CCN(C(=O)c3ccco3)CC2)c1 | -11%[9.22 µM] | ? | / | -40% | / | 4%

High-throughput results (PubChem)
